The source of these data is PubChem BioAssay (NCI).

Common to all, as to experiment: NCI-60 one-dose screen, 48 h (100 = growth as untreated, 0 = no growth, -100 = all killed)
The subject of experiment [1] is HCT-15 colon. Particulars: 10 µM unless noted.
Experiment [2] concerns HT29 colon. Particulars: 10 µM unless noted.
Experiment [3] concerns SNB-75 CNS. Particulars: 10 µM unless noted.
Experiment [4] concerns PC-3 prostate. The following applies: 10 µM unless noted.
The subject of experiment [5] is SK-MEL-5 melanoma. Particulars: 10 µM unless noted.
For experiment [6], the system named is LOX IMVI melanoma. Particulars: 10 µM unless noted.
In experiment [7] the test system is SK-MEL-28 melanoma. The following applies: 10 µM unless noted.
Experiment [8] relates to SK-MEL-2 melanoma. Particulars: 10 µM unless noted.
Experiment [9] deals with EKVX NSCLC. Particulars: 10 µM.
In experiment [10] the test system is UO-31 renal. Particulars: 10 µM unless noted.
Experiment [11] relates to TK-10 renal. Particulars: 10 µM unless noted.
Experiment [12] concerns ACHN renal. Particulars: 10 µM unless noted.
Experiment [13] concerns CCRF-CEM leukemia. The following applies: 10 µM.
The subject of experiment [14] is MOLT-4 leukemia. Particulars: 10 µM unless noted.
Experiment [15] deals with U251 CNS. Particulars: 10 µM unless noted.
The subject of experiment [16] is CAKI-1 renal. The following applies: 10 µM unless noted.
Experiment [17] relates to UACC-62 melanoma. Particulars: 10 µM unless noted.
Experiment [18] relates to SN12C renal. Particulars: 10 µM unless noted.
Experiment [19] concerns A498 renal. The following applies: 10 µM unless noted.
The test system of experiment [20] is SNB-19 CNS. Particulars: 10 µM unless noted.

Structures are written as SMILES. About 83,000 compounds went through this panel and 20% of them were active in at least one assay; those are over-represented in the sample as a whole.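 In brief: 96-well plates, 48 h treatment, single concentration, percent growth endpoint.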 A number with no mark means an inactive call. The source made the active and inactive calls. How the source made its calls: active means growth percent below 10; inactive means the rest.

Turning to `CCCCCC(=C/c1ccccc1)/C=N/N=C(N)N`, the growth was -37.8% (active) in [1]; -66.3% (active) in experiment [2]; 56.6% in experiment [3]; 37.8% in experiment [4]; -91.5% (active) in experiment [5]; -37.6% (active) in experiment [6]. The growth is -90.2% (active) in experiment [7]; -55.7% (active) in [8]; 46.1% in [9]; -53.2% (active) in experiment [10]; 72.9% in experiment [11]; 1.62% (active) in experiment [12]. Besides, the growth is 15.7% in experiment [13] and 8.92% (active) in experiment [14].

As to `CCCCN(CCC)CCCCCCCCCCN1CCCc2ccccc21`, the growth in [1] was 78.8%; in experiment [2], 21.8%; in experiment [3], 89%; in experiment [15] it was 87.7%; in experiment [4], 45.8%; in experiment [5], 98.8%. In addition, the growth in [6] was 67.8%; in experiment [7], 118%; in [8], 92.3%; in experiment [9] it was 64.3%; in [10], 54.3%; in experiment [11], 82.7%. In addition, the growth in experiment [12] was 82.7%; in [16], 63.2%; in experiment [13], 26.8%; in experiment [14], 50.5%.

For the molecule `Cc1c([C@H](C(Cl)Cl)[C@H](O)[C@H]2C[C@H](C)C(=O)O2)ccc2c1C(=O)[C@H]1[C@H]2C[C@@H](Br)[C@@]23O[C@@H](CO[C@H]2O)CC13C` (some centres undefined), the growth was 7.63% (active) in experiment [1]; 13.1% in experiment [2]; 58.4% in experiment [3]; 14.4% in experiment [15]; 30.4% in [4]; 26.6% in experiment [17]. In addition, the growth was 33.4% in experiment [6]; 47.6% in experiment [7]; 74% in experiment [8]; 27.7% in experiment [9]; 25.1% in experiment [18]; 56.2% in [10]. Besides, the growth was 45.9% in experiment [12]; -31.4% (active) in experiment [16]; -22.6% (active) in [19]; 17.2% in experiment [13]; 16.4% in experiment [14].

Consider `CCCCCCCCCCCCCCCCC(=O)O.CCCCCCCCCCCCCCCCCC(=O)O.CCCCCCCCCCCCCCCCCC(=O)O.CCCCCCCCCCCCCCCCCC(=O)O.CCCCCCCCCCCCCCCCCC(=O)O.CO[CH-]OC12COC1CC(O)C1(C)C(O)C(OC(C)O)C3=C(C)C(OC(=O)C(O)C([NH-])c4ccccc4)CC(O)(C(OC(=O)c4ccccc4)C21)C3(C)C.[Cu+].[Zn].[Zn].[Zn].[Zn].[Zn]` (centres undefined), for which the growth in [1] was 20.5%; in experiment [2], 12%; in experiment [20] it was 29.6%; in experiment [15], 33.6%; in experiment [4], 30.5%; in experiment [5], 38.4%. The growth in [17] is 42.8%; in [6], 39.4%; in [7], 80.4%; in experiment [8], 69.3%; in experiment [9], 29.5%; in experiment [18] it was 29.9%. Moreover, the growth in [10] is 27.2%; in [11], 48%; in experiment [12] it was 36.2%; in experiment [16], 27%; in experiment [19] it was 45.6%; in [13], 23.7%. For the same molecule, the growth in experiment [14] is 29%.

Consider `CC(=O)N1CCN(CCNC(=O)n2cc(-c3ccncc3)c(-c3cc(O)cc(Cl)c3)n2)CC1`, for which the growth in experiment [1] was 51.1%; in experiment [2], 21.7%; in experiment [20] it was 106%; in experiment [15] it was 80.1%; in experiment [4], 114%; in experiment [5] it was 63.6%. Further, the growth was 27.8% in experiment [17]; 68.3% in experiment [6]; 31.4% in [7]; 112% in [9]; 94.4% in [18]; 72.9% in [10]. Moreover, the growth in [11] was 62.5%; in experiment [12] it was 76.9%; in experiment [16], 99%; in [19] it was 93.1%; in experiment [13], 71.6%; in experiment [14], 67.3%.

On to `COc1cc(-c2nn(-c3ccc(NC(=O)c4ccc(Cl)c(Cl)c4)cc3)cc2-c2ccncc2)ccc1Cl`, for which the growth is 10.9% in experiment [1]; -14.7% (active) in experiment [2]; 85.9% in [20]; 48.7% in experiment [15]; 68.6% in experiment [4]; 64.8% in [5]. Besides, the growth in [17] is 64.4%; in [6], 35.9%; in experiment [7], 67.8%; in [9], 73%; in experiment [18], 79.4%; in experiment [10], 36.3%. In addition, the growth in experiment [11] was 17.2%; in experiment [12], 74.1%; in [16], 44.4%; in [19], 81.4%; in experiment [13] it was 67.6%; in experiment [14] it was 28.7%.

As to `Cc1ccc(C(=O)C(Br)C(Br)c2ccccc2)cc1` (centres undefined), the growth was 80.3% in experiment [1]; 101% in experiment [2]; 82.9% in experiment [3]; 82.7% in experiment [15]; 108% in experiment [4]; 94.3% in [5]. For the same molecule, the growth in experiment [17] was 94.7%; in experiment [6], 66.6%; in [7], 101%; in [8], 113%; in [18], 86.4%; in experiment [10], 66.9%. Also, the growth in experiment [12] was 44.3%; in experiment [16], 55.1%; in experiment [19] it was 75.6%; in experiment [14], 46%.

On to `CCC(C)(CC)c1ccc(O)c(C)c1`, for which the growth in experiment [1] was 101%; in experiment [2], 104%; in experiment [3], 86.2%; in [15], 97.7%; in [4] it was 98.9%; in experiment [5], 104%. The growth in experiment [17] is 109%; in [6], 97%; in experiment [7], 110%; in [8] it was 82.2%; in experiment [18] it was 102%; in experiment [10], 102%. Further, the growth in experiment [12] was 106%; in [16] it was 109%; in experiment [19], 100%; in experiment [14], 106%.

`COC(=O)C(C(=O)OC)C(Br)C(Br)C(Br)c1ccccc1` (centres undefined): the growth in experiment [1] is 79.7%; in [3], 87.4%; in [20] it was 100%; in [15], 94.8%; in experiment [4], 101%; in experiment [5], 91.5%. Besides, the growth is 80.9% in experiment [17]; -16% (active) in [6]; 106% in experiment [7]; 97.9% in experiment [18]; 77.7% in experiment [10]; 17.9% in experiment [12]. Besides, the figures for the growth in experiment [19], in experiment [13] and in experiment [14] were 116%, -28.9% (active) and 63.8%, respectively.
